# In the library only some 3.6% were active in any assay of this set; here they are far more common.
# Autofluor counter: counter-screen for toxin protease inhibitors: compound fluorescence; compound autofluorescence counterscreen, microsphere flow cytometry; stronger effect = higher value; fluorescence intensity (concentration not given with the values); 360,000 compounds, 3.1% hits; AID 624483; in the data active = fluorescence intensity above about 16000; inconclusive = no clear call, values can overlap the other calls
# MazEF act: increases E. coli MazEF RNase cleavage of RNA; FAM/BHQ RNA-DNA oligo cleavage fluorescence, 5 h; activation, % at 20 µM; AID 504720; 350,000 compounds, 0.32% hits; P0AE70; in the data active = activation above about 50%
# Target sequence (P0AE70 whole entry, looked up): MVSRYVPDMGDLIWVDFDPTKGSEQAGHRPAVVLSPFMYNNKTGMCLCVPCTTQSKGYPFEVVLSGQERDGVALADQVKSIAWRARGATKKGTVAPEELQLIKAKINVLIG
# Anthrax LF prot: blocks Bacillus anthracis lethal factor protease | 360,000 compounds, 0.12% hits | inhibition, % at 10 µM | multiplex microsphere protease cleavage assay, LF | P15917 | AID 588501; note: plate controls were buffer without enzyme for full effect and enzyme alone for no effect
# BoNT-F LC inh: BoNT F light chain protease inhibition; 360,000 compounds, 0.22% hits; Multiplex microsphere protease cleavage assay, flow cytometry; inhibition, % at 10 µM; AID 588497; in the data active = inhibition above about 35%, passing the limit was not always enough; inconclusive = no clear call, values can overlap the other calls; note: plate controls were buffer without enzyme for full effect and enzyme alone for no effect
# BoNT A protease: BoNT A light chain protease inhibition. multiplex microsphere protease substrate cleavage, flow cytometry. AID 588499. 360,000 compounds, 0.17% hits. inhibition, % at 10 µM; note: plate controls were buffer without enzyme for full effect and enzyme alone for no effect
# BoNT-A LC CP1: BoNT/A light chain protease inhibition. 720 compounds, 3% hits. inhibition, % at 10 µM. AID 602139. multiplex microsphere protease assay, flow cytometry. shares compounds with BoNT-F LC inh; in the data active = inhibition above about 32%
# BoNT-F LC CP1: inhibitors of Botulinum neurotoxin F light chain protease; AID 602140; inhibition, % at 10 µM; multiplex microsphere protease cleavage assay, flow cytometry; 720 tested, under 10 active; shares compounds with BoNT-F LC inh; call rule not given here
# Anthrax LF CP1: Bacillus anthracis lethal factor protease inhibition | shares compounds with BoNT-F LC inh | multiplex microsphere protease cleavage assay, LF | inhibition, % at 10 µM | 720 tested, under 10 active | AID 602142; call rule not given here
# * hit, by the source's call; u = inconclusive; x = not tested or not shown. Cut-off read from the data, not from the text of the source, unless noted: active = inhibition above about 30%; inconclusive = no clear call, values can overlap the other calls; inactive = below that.
SMILES,Autofluor counter,MazEF act,Anthrax LF prot,BoNT-F LC inh,BoNT A protease,BoNT-A LC CP1,BoNT-F LC CP1,Anthrax LF CP1
Cc1ccccc1NC(=O)c1cc[n+]([O-])cc1,2954,13.4,-3.0,9.6,-3.8,x,x,x
CCOC(=O)CCCCC(=O)c1[nH]c(=O)[nH]c1CSCCO,5536,-9.1,2.8,64.5*,8.0,0.9,-3.2,-5.3
CC(C)=CC1C(C(=O)NCCOc2ccccc2)C1(C)C (centres undefined),3785,-8.7,-5.7,35.4*,0.9,-0.2,-5.9,-1.2
c1ccc(-c2ncnc3ccccc23)cc1,4314,12.1,-1.1,-3.3,0.1,x,x,x
C=CCn1cnc2c(oc3ccccc32)c1=O,3046,6.2,35.1*,7.0,3.2,-2.5,-3.4,-2.6
COc1c(C)cccc1C(=O)NCc1ccc2c(c1)OCO2,3541,1.5,-12.1,35.6*,-0.6,0.3,-3.6,1.2
Cc1cc(C(=O)Nc2ccc(S(=O)(=O)Nc3onc(C)c3C)cc2)c(C)o1,10628,-1.7,-20.9,41.9*,30.4*,-0.1,-0.4,-1.0
CCOC(=O)N1CCN(CC(O)COCc2cc(OC)c(OC)c(OC)c2)CC1 (centres undefined),1984,2.4,-0.4,7.5,0.9,x,x,x
Cc1c(C(=O)NCc2ccc([N+](=O)[O-])cc2)sc(=O)n1Cc1ccc(-c2ccccc2)cc1,4019,x,-7.1,-9.1,-0.3,x,x,x
Cc1ccc(C(=O)Nc2ccc(O)cc2C(=O)O)cc1,8453,4.4,1.8,33.4,3.7,3.1,0.9,-4.0
COCC(=O)NCc1ccc2c(c1)cc(C)n2C,1948,-22.3,0.6,-5.0,4.6,2.7,-5.0,-0.9
Cc1c(CC(=O)NCC(C)C)c(=O)oc2cc3c(cc12)CCC(C)(C)O3,3619,1.2,-10.4,-29.5,0.9,x,x,x
CN(Cc1ccccc1)C(=O)c1[nH]cnc1C(=O)Nc1cccc(Cl)c1,3292,-1.9,0.6,-4.1,0.3,x,x,x
O=C(CCC(=O)N1CCN(c2ccc(F)cc2)CC1)N1CCN(c2ccc(F)cc2)CC1,3564,3.2,11.8,41.0*,0.7,-2.3,-11.4,2.4
Cc1cc2cc(CNC(=O)c3ccc4c(c3)OCO4)ccc2n1C,1744,13.0,-50.3,-85.8,64.7*,7.3,-10.8,2.8
CCNc1nnc(SCC(=O)N2c3ccccc3NC(=O)CC2C)s1 (centres undefined),5399,0.7,-0.4,-16.5,0.2,x,x,x
NC(=O)C(c1ncc(C(F)(F)F)cc1Cl)c1c(Cl)cccc1Cl (centres undefined),u,8.1,u,48.0*,u,0.5,-3.3,5.0
Cc1nc2c(C)cccc2c2c1CCN2c1ccccc1F,3906,7.8,34.9*,u,u,0.1,-5.0,-0.2
Cc1nnc(SCC(=O)Nc2sccc2C(N)=O)n1Cc1ccccc1,5801,-9.0,6.0,35.8*,u,-1.1,-5.9,-0.8
O=C(Nc1nnc([C@@H]2C[C@H](O)[C@@H](CO)O2)s1)c1c(F)cccc1F,2921,x,-2.5,-8.9,0.1,x,x,x
O=C(NCCc1ccc(Cl)cc1)c1cnccn1,4749,1.5,-2.0,-10.6,-0.7,x,x,x
COc1ccc(S(=O)(=O)NC(C)C(=O)N2CCCC2)cc1Cl (centres undefined),3107,1.0,30.9*,u,2.5,0.3,16.4,-2.0
Cc1nc(C)c(C(=O)OCC(=O)NCc2ccccc2)s1,3730,10.2,-3.0,-0.2,0.4,x,x,x
CC1CCN(C(=O)COC(=O)c2ccccc2NCCO)CC1,2969,6.3,1.0,-2.8,-0.4,x,x,x
CCOc1cc2nc3c4ccccc4n(C)c3nc2cc1OCC,2580,-9.2,19.6,7.9,48.5*,7.5,-0.1,3.1
SMILES,Autofluor counter,MazEF act,Anthrax LF prot,BoNT-F LC inh,BoNT A protease,BoNT-A LC CP1,BoNT-F LC CP1,Anthrax LF CP1
Cc1cc2cc(CNC(=O)COc3ccccc3)ccc2n1C,2787,-4.9,-25.6,-71.8,69.2*,6.2,-15.2,1.7
COc1cc2[nH]c(=S)n(C3CC3)c(=O)c2cc1OC,4301,1.5,-4.4,-2.1,-1.2,x,x,x
O=[N+]([O-])c1ccc(C2=NN(c3ccccc3)C(c3ccco3)C2)cc1 (centres undefined),18109*,-8.0,31.0*,u,58.7*,59.4*,x,17.0
CSc1ccc(CN2CCN(C(=O)CC(C)C)CC2)cc1,x,2.2,x,x,x,x,x,x
O=[N+]([O-])c1cccc(S(=O)(=O)N2CCCC2)c1,2590,8.5,-2.0,32.8,3.0,-1.9,-3.6,-3.9
COc1cc(OC)cc(C(=O)NCc2ccc3c(c2)cc(C)n3C)c1,2199,1.5,-47.0,-82.1,73.1*,0.8,-1.3,-4.0
COc1ccc(CC(=O)OCC(=O)NCc2ccc3c(c2)OCO3)cc1OC,3804,2.5,-4.9,0.7,-0.3,x,x,x
CC(Cc1ccccc1)=NNc1ccc([N+](=O)[O-])cc1[N+](=O)[O-],3609,-5.7,-4.2,1.3,0.8,x,x,x
Brc1cccc(OCCCCN2CCCCC2)c1,2936,0.5,-1.7,35.2*,3.5,0.2,5.2,2.9
OCc1ccccc1SSc1ccccc1CO,x,1.9,x,x,x,x,x,x
Cc1ccc(-c2nc3cc(Br)cnc3nc2-c2ccc(C)cc2)cc1,4410,6.5,21.5,7.4,45.7*,24.4,10.6,12.7
CCc1ccc2c(c1)C(NC(C)=O)C(=O)N2CCN1CCOCC1 (centres undefined),3646,5.2,-10.6,-44.2,-7.4,x,x,x
Cc1sc(NC(=O)c2ccco2)c(CN2CCCCC2)c1C,9701,10.2,9.0,-5.1,-1.2,x,x,x
CC1CCN(CC(=O)N2CCN(c3ccccc3)CC2)CC1,3399,14.2,-8.5,21.1,1.1,x,x,x
CCCOC(=O)N[C@@H]1C(=O)N2C(C(=O)OCCC)=C(C)CS[C@H]12,3504,-18.8,-5.5,0.8,0.4,x,x,x
Cc1csc(NC(=O)CSc2nc3ccccc3s2)n1,2323,6.8,-3.0,8.2,-0.6,x,x,x
COc1cccc(C(=O)OCC(=O)NCC2CCCO2)c1 (centres undefined),4327,6.8,-4.1,-7.8,-0.4,x,x,x
COc1ccc(CC(=O)NCc2ccc3c(c2)cc(C)n3C)cc1OC,2746,0.1,10.2,-25.3,50.8*,1.6,-8.0,-3.8
Cc1ccc(NC(=O)CS(=O)CC(=O)N(C(C)C(=O)NC2CCCCC2)C(C)(C)C)cc1 (centres undefined),3668,7.2,1.3,-2.3,-0.8,x,x,x
CCOC(=O)CCCCC(=O)c1[nH]c(=O)[nH]c1Cn1cnc2ccccc21,5662,5.3,-6.2,34.3,4.8,-0.1,-9.9,-2.8
O=C(NCCCN1CCCC1=O)c1cccc(NS(=O)(=O)c2ccccc2)c1,5816,0.1,-4.7,-5.7,-1.5,x,x,x
O=c1[nH]nc(Br)c(=O)n1C(c1ccccc1)c1ccccc1,3261,0.0,-0.8,-2.8,-0.1,x,x,x

# Assay outcomes deposited in PubChem BioAssay by several laboratories.
